Data published in the supplement of paper PMC13380429.

Assays:
[1] = system: Vero E6 infected with SARS-CoV-2; test: morphology score (similarity to uninfected cells); higher = more like uninfected cells; details: 24 h
[2] = system: Vero E6 infected with SARS-CoV-2; test: SARS-CoV-2 infection rate relative to infected DMSO; higher = more infection, active = 60 or less; details: 24 h

Row | SMILES | morphology score [1] | SARS-CoV-2 infection rate [2]
1 | O=[N+]([O-])c1cccc2cn[nH]c12 [7-nitroindazole] (10 µM) | 0.0542 | 100% (inactive)
2 | C=C[C@@]1(C)CC(=O)[C@]2(O)[C@@]3(C)[C@@H](O)CCC(C)(C)[C@@H]3[C@H](OC(=O)CCN(C)C)[C@H](OC(C)=O)[C@@]2(C)O1 [colforsin-daproate] (0.833333 µM) | 0.5 | 88.5% (inactive)
3 | O[C@@H](COc1cccc2ncccc12)CN1CCN([C@@H]2c3ccccc3[C@@H]3[C@H](c4ccccc42)C3(F)F)CC1 [zosuquidar] (0.833333 µM) | 0.0321 | 108% (inactive)
4 | CC1(C)CC[C@]2(C(=O)O)CC[C@]3(C)[C@H](C(=O)C=C4[C@@]5(C)C=C(C#N)C(=O)C(C)(C)[C@@H]5CC[C@]43C)[C@@H]2C1 [bardoxolone] (0.833333 µM) | 0.164 | 104% (inactive)
5 | C=C[C@]1(C)CC[C@@H](C(=C)C)C[C@H]1C(=C)C [beta-elemene] (10 µM) | -0.205 | 111% (inactive)
6 | NCc1ccc(S(N)(=O)=O)cc1 [mafenide] (10 µM) | 0.136 | 91% (inactive)
7 | CCOC(=O)/C=C(C)/C=C/C=C(C)/C=C/c1c(C)cc(OC)c(C)c1C [etretinate] (10 µM) | -0.112 | 92.5% (inactive)
8 | CCOC(=O)CC(=O)N1CCSC1COc1ccccc1OC (centres undefined) [moguisteine] (10 µM) | 0.165 | 99.5% (inactive)
9 | CCC(=O)OCN1C(=O)C=CC1=O (10 µM) | 0.14 | 97% (inactive)
10 | CC1(C)OC2(C)C(O)CC1CC2O (centres undefined) [epomediol] (10 µM) | 0.173 | 100% (inactive)
11 | CC(COc1ccccc1)NC(C)C(O)c1ccc(O)cc1 (centres undefined) [isoxsuprine] (10 µM) | 0.0115 | 109% (inactive)
12 | C[C@H](N)Cc1cccc(O)c1 [gepefrine] (10 µM) | -0.0218 | 106% (inactive)
13 | CCCCC(F)(F)[C@@]1(O)CC[C@H]2[C@@H](CC(=O)[C@@H]2CCCCCCC(=O)O)O1 [lubiprostone] (10 µM) | 0.0116 | 107% (inactive)
14 | Nc1[nH]cnc2ncnc1-2 [adenine] (10 µM) | 0.0482 | 102% (inactive)
15 | N[C@H](CO)C(=O)O [D-serine] (10 µM) | 0.0301 | 104% (inactive)
16 | O=C(/C=C/N1C[C@H]2C[C@@H]1CN2c1ccccn1)c1ccccc1O (10 µM) | -0.0425 | 116% (inactive)
17 | N=C(N)NC(=O)Cc1c(Cl)cccc1Cl [guanfacine] (10 µM) | 0.255 | 86% (inactive)
18 | N=C(N)c1ccc(/N=N/Nc2ccc(C(=N)N)cc2)cc1 [diminazene-aceturate] (10 µM) | 0.318 | 86% (inactive)
19 | COc1ccccc1Oc1c(NS(=O)(=O)c2ccc(C)cn2)nc(-c2ccncc2)nc1OC (10 µM) | 0.183 | 85.5% (inactive)
20 | CCCN1CCCC(c2cccc(O)c2)C1 (stereo in doubt) [preclamol] (10 µM) | -0.1 | 114% (inactive)
21 | CCNCCCNCCCCNCCCNCC (0.833333 µM) | 0.312 | 80.5% (inactive)
22 | CN1C/C=C/CCOc2cccc(c2)-c2ccnc(n2)Nc2cccc(c2)C1 (10 µM) | -0.0856 | 104% (inactive)
23 | C[C@@]1(c2cc(-c3cncnc3)c(F)cc2F)CCSC(N)=N1 (10 µM) | 0.151 | 106% (inactive)
24 | C=C(NC(=O)C(=C)NC(=O)c1csc(C2=N[C@@H]3c4csc(n4)[C@H]4NC(=O)c5csc(n5)[C@H]([C@](C)(O)[C@@H](C)O)NC(=O)[C@H]5CSC(=N5)/C(=C/C)NC(=O)[C@H]([C@@H](C)O)NC(=O)c5csc(n5)[C@]3(CC2)NC(=O)[C@H](C)NC(=O)C(=C)NC(=O)[C@H](C)NC(=O)[C@H]([C@@H](C)CC)N[C@@H]2C=Cc3c([C@H](C)O)cc(nc3[C@H]2O)C(=O)O[C@@H]4C)n1)C(N)=O [thiostrepton] (10 µM) | 0.148 | 92.5% (inactive)
25 | CC(C)(c1ccc(O)cc1)c1ccc(O)cc1 [bisphenol-A] (10 µM) | 0.0642 | 106% (inactive)
26 | Nc1ccn([C@@H]2O[C@H](CO)[C@@H](O)C2(F)F)c(=O)n1 [gemcitabine] (0.833333 µM) | -0.00574 | 114% (inactive)
27 | COc1cc(Cc2cnc(N)nc2N)cc(OC)c1OC [trimethoprim] (10 µM) | -0.0548 | 98.5% (inactive)
